The structures appear in SMILES notation. Where “and” joins values, the source holds several entries; their conditions need not be identical. Equal entries are not always repeated. This is part of a sample that, as a whole, favours compounds with a hit. Of some 83,000 tested, about 20% had one in any assay.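 Values shown are percent growth following 48 h exposure of cells in 96-well plates to a single concentration of compound; below 10 was considered active.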 Values without a mark were called inactive. Calls of active or inactive are those of the source. *1 amine or outer side, *2 acyl side, *3 side chain or, on linkers, in order; H or OH if unused. Where a SMILES comes first, the peptide text is derived from it. Bridges are numbered along the chain shown (N, C = ends). Roman numbers before positions name the chains, in order. [ ]: non-standard residue; d: D form. Actinocin(1to9) = Cc1c2oc3c(C)ccc(C(=O)[*:2])c3nc-2c(C(=O)[*:1])c(N)c1=O; NMeV = CN[CH](C(=O)O)C(C)C; Sar = CNCC(=O)O

The test has as its system SNB-19 CNS. Kind of test: NCI-60 one-dose screen, 48 h (100 = growth as untreated, 0 = no growth, -100 = all killed). The following applies: 10 µM unless noted. The procedure: Growth inhibition of the SNB-19 human tumor cell line is measured as a screen for anti-cancer activity. Cells are grown in 96 well plates and exposed to the test compound for 48 hours. Compounds are tested at a single concentration, which is 10^-5 M for most compounds. The reported endpoint is percent growth (GI% or GIPRCNT), where numbers from 0 - 100% represent growth inhibition, and numbers from -100% - 0 represent cell death. For example, a value of 40 represents 60% growth inhibition. A value of 0 means no net growth occurred over the course of the experiment. A value of -40 indicates 40% of cells at the beginning of the experiment died by the end of the experiment. A value of -100 means all cells are dead at the end of the experiment.
NCI-60 Human Tumor Cell Lines Screen was performed using the standard one-dose NCI protocol, which is described in more detail at https://dtp.cancer.gov/discovery_development/nci-60/default.htm.
Compounds with GIPRCNT values below 10 were considered active. Activity score was based on GIPRCNT using the following formula: […]
Score is 0 for GIPRCNT values of 100 or above, 50 for GIPRCNT values of 0, and 100 for GIPRCNT values of -100.
In the case of `CC(C)(C)CC(C)(C)c1ccc(OCCOCCSC(=N)N)cc1`, the growth was 73.6%.

Turning to `NC(=S)N/N=C\c1nccc2c(N)cccc12`, the growth is 30.1%.

Take `CC(C)(C)c1ccc(O)c(Br)c1`: the growth is 95.9%.

Regarding `CCCCCCCCCCCC[n+]1ccc(CCCCCCCCC)cc1`, the growth was -74.5% (active).

As to `COc1ccc(NC(=O)/C(=C/N2C(=O)/C(=C/c3ccc(OC)c(OC)c3)NC2=S)C(C)=O)cc1`, the growth is 73%.

With `CCN(CC)CCNc1ccc([N+](=O)[O-])c2sc3ccccc3c(=O)c12`, the growth was 34.8%.

For the compound `NC(=S)Nc1ccc2c(c1)Cc1ccccc1-2`, the growth was 87.7%.

With `CCSc1nc2ccccc2o1`, the growth was 99.9%.

`COc1ccc(C(OCC2OC(n3ccc(NC(=O)c4ccccc4)nc3=O)C(O)C2O)(c2ccccc2)c2ccccc2)cc1` (stereo not given): the growth is 54.7%.

Consider `Cc1cc(C(N)=O)cc(C)c1C(=O)OCCCl`, for which the growth is 109%.

`N#CCc1cccc2ccccc12`: the growth was 110%.

For `Cn1ccc(=Nc2ccc(NC(=O)c3ccc(N=c4ccn(C)c5ccc([N+](=O)[O-])cc45)cc3)cc2)cc1`, the growth is -5.19% (active).

Regarding `CC1(C)OC2C(COC(c3ccccc3)(c3ccccc3)c3ccccc3)OC(c3c[nH]c4c(N)ncnc34)C2O1` (stereo not given), the growth was 66.1%.

For the compound `Cc1ccc2cccc(OC(=O)Nc3cccc(C(F)(F)F)c3)c2n1`, the growth is 72.1%.

Turning to `O=C1C=CC(=O)N1c1cc(Cl)c(Cl)cc1Cl`, the growth was 108%.

Consider `CCCCCCN(CCCCCC)CCCNc1nccc2ccccc12`, for which the growth is 20.3%.

As to `O=Nc1ccc2ccccc2c1O`, the growth is 97.6%.

In the case of `CCC(C)C1NC(=O)C(NC(=O)c2c3nc4c(C(=O)NC5C(=O)NC(C(C)CC)C(=O)N6CCCC6C(=O)N(C)CC(=O)N(C)C(C(C)C)C(=O)OC5C)ccc(C)c4oc-3c(C)c(=O)c2N)C(C)OC(=O)C(C(C)C)N(C)C(=O)CN(C)C(=O)C2CCCN2C1=O` (stereo not given) (I: TIP[Sar][NMeV] / II: TIP[Sar][NMeV]; ester I:1-I:C, II:1-II:C; linker I:N-II:N via Actinocin(1to9); configuration not given here), the growth is 4.27% (active).

As to `CC1(C)OCC(COC(c2ccccc2)(c2ccccc2)c2ccccc2)O1` (stereo not given), the growth was 100%.

Turning to `O=C1Nc2ccc(Br)cc2C1=O`, the growth is 101%.

Turning to `CCCOS(=O)(=O)c1ccccc1`, the growth was 103%.

For `C(=N\Nc1ccc2ccccc2n1)/c1ccccn1`, the growth is 21.3%.

For the compound `NNc1cccc([N+](=O)[O-])c1`, the growth was 107%.

With `c1ccc(-c2cc3cc4ccccc4cn3c2)cc1`, the growth was 92.3%.

For `CCC1C[N+]2=C(c3cc(OC)c(OC)cc3CC2)c2c1cc1n2CCc2cc(OC)c(OC)cc2-1` (stereo not given), the growth is 33.8%.

For the compound `OC(c1cc(-c2ccc(C(F)(F)F)cc2)nc(C(F)(F)F)c1)C1CCCCN1` (stereo not given), the growth was 33.4% and 37% and 53.7%.

In the case of `CCC1CCCCN1C(=S)N/N=C(\C)c1ccccn1` (stereo not given), the growth is 16.2%.

In the case of `CCOc1ccc(C(C[N+](=O)[O-])Sc2ccccc2N)cc1` (stereo not given), the growth is 46.2%.

On to `CC[n+]1ccc(Nc2ccc(NC(=O)c3ccc(Nc4cc[n+](CC)c5ccc([N+](=O)[O-])cc45)cc3)cc2)cc1`, for which the growth was 71.6%.

Consider `N#CC(I)CS(=O)(=O)c1ccccc1` (stereo not given), for which the growth was 94.8%.

Turning to `CC(C)=CCCC(C)C1=C(O)C(=O)C(C)=CC1=O` (stereo not given), the growth is 98.7%.

As to `COc1cc2c(c(OC)c1OC)-c1ccc(NCc3ccccc3)c(=O)cc1[C@@H](NC(C)=O)CC2`, the growth is 64.2%.

`COc1c(C)c2c(c(O)c1C/C=C(\C)CCC(=O)O)C(=O)OC2`: the growth was 42.3%.

On to `O=C1C=CC(=O)N1c1cccc2c1CCCC2`, for which the growth is 92.6%.

On to `COc1cccc2c1C(=O)c1c(O)c3c(c(O)c1C2=O)C[C@@](O)(C(=O)CO)C[C@@H]3OC1CC(OC(C)=O)C(OC(C)=O)C(C)O1` (stereo not given in full), for which the growth is -8.8% (active).

In the case of `CC(=O)N1CC(=O)NC1=S`, the growth was 101%.

As to `CCCC[n+]1c(/C=C\c2c(OC)cc(OC)cc2OC)ccc2ccccc21`, the growth was 19%.

In the case of `N#CC1c2ccccc2C=CN1C(=O)CCCl` (stereo not given), the growth is 107%.

In the case of `CCC(C)(O)Cc1ccc(Cl)cc1` (stereo not given), the growth was 102%.

As to `Nc1ccc(C(=O)/C=C/c2ccccc2)cc1`, the growth is 91.3%.

Source of the values: PubChem BioAssay (NCI).
